Among all 5,500 compounds or so, about 2,000 (36%) were called active. Roughly 18% stayed inconclusive and do not appear here. Cut-off read from the data, not from the text of the source: active = normalized growth mostly below about 0.91 (no sharp cut-off); inconclusive = no clear call, values can overlap the other calls; inactive = mostly above about 0.92. Some of the results follow.
Assay: chemical genetic growth profiling, strain panel (AID 1159580);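 note: tested at 20 µM; growth read once vehicle control cultures reached saturation at 30 °C; 1 = growth at the plate median or of vehicle wells; lower values mean less growth of the strain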
Details: growth OD

Measured: normalized growth

C=C[C@](C)(O)CCC=C(C)C
inactive: S. cerevisiae deletion strains, locus YBR021W, strain FUR4, active compounds read low 1.01 | S. cerevisiae deletion strains, locus YBR229C, strain ROT2, active compounds read low 1 | S. cerevisiae deletion strains, locus YCL029C, strain bik1, active compounds read low 1.02 | S. cerevisiae deletion strains, locus YDL035C, strain GPR1, active compounds read low 1.04 | S. cerevisiae deletion strains, locus YDL074C, strain BRE1, active compounds read low 1.06 | S. cerevisiae deletion strains, locus YDL101C, strain DUN1, active compounds read low 1.01 | S. cerevisiae deletion strains, locus YDL134C, strain PPH21, active compounds read low 1 | S. cerevisiae deletion strains, locus YDL185W, strain tfp1, active compounds read low 1.02 | S. cerevisiae deletion strains, locus YDL192W, strain arf1, active compounds read low 1.01 | S. cerevisiae deletion strains, locus YDR101C, strain arx1, active compounds read low 1.04 | S. cerevisiae deletion strains, locus YDR162C, strain NBP2, active compounds read low 1 | S. cerevisiae deletion strains, locus YDR318W, strain mcm21, active compounds read low 0.986 | S. cerevisiae deletion strains, locus YDR388W, active compounds read low 1.01 | S. cerevisiae deletion strains, locus YDR502C, strain sam2, active compounds read low 0.999 | S. cerevisiae deletion strains, locus YEL061C, strain CIN8, active compounds read low 1 | S. cerevisiae deletion strains, locus YER110C, active compounds read low 1.01 | S. cerevisiae deletion strains, locus YER155C, strain BEM2, active compounds read low 1.01 | S. cerevisiae deletion strains, locus YER167W, strain BCK2, active compounds read low 1.01 | S. cerevisiae deletion strains, locus YGL078C, strain dbp3, active compounds read low 1.02 | S. cerevisiae deletion strains, locus YGL086W, strain mad1, active compounds read low 1.05 | S. cerevisiae deletion strains, locus YGL248W, strain PDE1, active compounds read low 0.995 | S. cerevisiae deletion strains, locus YGR135W, strain pre9, active compounds read low 1.01 | S. cerevisiae deletion strains, locus YGR252W, strain gcn5, active compounds read low 0.977 | S. cerevisiae deletion strains, locus YHR030C, strain SLT2, active compounds read low 1.01 | S. cerevisiae deletion strains, locus YHR079C, strain IRE1 (second series), active compounds read low 1.01 | S. cerevisiae deletion strains, locus YHR094C, strain hxt1, active compounds read low 1.01 | S. cerevisiae deletion strains, locus YHR129C, strain ARP1, active compounds read low 1.02 | S. cerevisiae deletion strains, locus YHR200W, strain rpn10, active compounds read low 1.01 | S. cerevisiae deletion strains, locus YIL066C, strain RNR3, active compounds read low 1.01 | S. cerevisiae deletion strains, locus YIL073C, strain SPO22, active compounds read low 1.03 | S. cerevisiae deletion strains, locus YIL125W, strain kgd1, active compounds read low 1.02 | S. cerevisiae deletion strains, locus YIR030C, strain dcg1, active compounds read low 0.998 | S. cerevisiae deletion strains, locus YJL095W, strain BCK1, active compounds read low 0.988 | S. cerevisiae deletion strains, locus YJL134W, strain LCB3, active compounds read low 0.999 | S. cerevisiae deletion strains, locus YJL168C, strain set2, active compounds read low 1.01 | S. cerevisiae deletion strains, locus YJL187C, strain SWE1 (second series), active compounds read low 1 | S. cerevisiae deletion strains, locus YJR043C, strain POL32, active compounds read low 1.04 | S. cerevisiae deletion strains, locus YJR075W, strain HOC1, active compounds read low 1 | S. cerevisiae deletion strains, locus YKL009W, strain mrt4, active compounds read low 1.05 | S. cerevisiae deletion strains, locus YKL068W, active compounds read low 1 | S. cerevisiae deletion strains, locus YKL085W, strain MDH1 (second series), active compounds read low 0.995 | S. cerevisiae deletion strains, locus YKL085W, strain MDH1, active compounds read low 0.995 | S. cerevisiae deletion strains, locus YKL190W, strain CNB1, active compounds read low 1 | S. cerevisiae deletion strains, locus YKR001C, strain vps1, active compounds read low 1.06 | S. cerevisiae deletion strains, locus YLR039C, strain RIC1, active compounds read low 1.03 | S. cerevisiae deletion strains, locus YLR058C, strain SHM2, active compounds read low 0.997 | S. cerevisiae deletion strains, locus YLR102C, strain apc9, active compounds read low 1.01 | S. cerevisiae deletion strains, locus YLR262C, strain YPT6, active compounds read low 1.01 | S. cerevisiae deletion strains, locus YLR268W, strain sec22, active compounds read low 1.06 | S. cerevisiae deletion strains, locus YLR330W, strain CHS5, active compounds read low 1.02 | S. cerevisiae deletion strains, locus YLR342W, strain FKS1 (second series), active compounds read low 1.05 | S. cerevisiae deletion strains, locus YLR371W, strain rom2, active compounds read low 1.02 | S. cerevisiae deletion strains, locus YLR418C, strain cdc73, active compounds read low 0.984 | S. cerevisiae deletion strains, locus YML016C, strain PPZ1, active compounds read low 1.01 | S. cerevisiae deletion strains, locus YML032C, strain rad52, active compounds read low 0.973 | S. cerevisiae deletion strains, locus YML124C, strain tub3, active compounds read low 0.999 | S. cerevisiae deletion strains, locus YMR078C, strain ctf18, active compounds read low 1.01 | S. cerevisiae deletion strains, locus YMR223W, strain ubp8, active compounds read low 0.994 | S. cerevisiae deletion strains, locus YMR307W, strain GAS1, active compounds read low 1.03 | S. cerevisiae deletion strains, locus YNL067W, strain RPL9B, active compounds read low 1.01 | S. cerevisiae deletion strains, locus YNL233W, strain BNI4, active compounds read low 1 | S. cerevisiae deletion strains, locus YNL250W, strain rad50, active compounds read low 1.02 | S. cerevisiae deletion strains, locus YNL271C, strain bni1, active compounds read low 1.01 | S. cerevisiae deletion strains, locus YNL298W, strain CLA4, active compounds read low 1.02 | S. cerevisiae deletion strains, locus YNL307C, strain MCK1, active compounds read low 1.03 | S. cerevisiae deletion strains, locus YNL322C, strain KRE1, active compounds read low 1 | S. cerevisiae deletion strains, locus YNR052C, strain pop2, active compounds read low 0.997 | S. cerevisiae deletion strains, locus YOL006C, strain TOP1, active compounds read low 1.1 | S. cerevisiae deletion strains, locus YOL012C, strain htz1 1.44 | S. cerevisiae deletion strains, locus YOL147C, strain pex11, active compounds read low 1 | S. cerevisiae deletion strains, locus YOR061W, strain CKA2, active compounds read low 1 | S. cerevisiae deletion strains, locus YOR069W, strain VPS5, active compounds read low 1.01 | S. cerevisiae deletion strains, locus YOR136W, strain idh2, active compounds read low 1.01 | S. cerevisiae deletion strains, locus YOR144C, strain elg1, active compounds read low 1.01 | S. cerevisiae deletion strains, locus YOR184W, strain ser1, active compounds read low 1.05 | S. cerevisiae deletion strains, locus YOR316C, strain cot1, active compounds read low 1.01 | S. cerevisiae deletion strains, locus YPL241C, strain CIN2, active compounds read low 0.998 | S. cerevisiae deletion strains, locus YPR119W, strain clb2, active compounds read low 1 | S. cerevisiae deletion strains, locus YPR141C, strain kar3, active compounds read low 1 | S. cerevisiae deletion strains, locus YPR163C, strain tif3, active compounds read low 1 | S. cerevisiae deletion strains, locus YPR167C, strain met16, active compounds read low 0.999 | S. cerevisiae deletion strains, strain wtn01, active compounds read low 1.07 | S. cerevisiae strains, strain wild type, active compounds read low 1.01
